This note sets out measurements from ChEMBL document CHEMBL1961873, “Compounds: GSK PKIS; Assays: Nanosyn kinase panel” (2012).

The test system of experiment [1] is Epidermal growth factor receptor (Homo sapiens), P00533 [T790M]. The following applies: at 1 µM.
Experiment [2] deals with Epidermal growth factor receptor (Homo sapiens), P00533 [L858R,T790M]. The following applies: at 0.1 µM.
Experiment [3] has the same test system. The settings on record: at 1 µM.
The target in experiment [4] is Ephrin type-A receptor 2 (Homo sapiens) (UniProt P29317). The settings on record: at 0.1 µM.
Ephrin type-A receptor 2 (Homo sapiens), sequence (P29317 whole entry): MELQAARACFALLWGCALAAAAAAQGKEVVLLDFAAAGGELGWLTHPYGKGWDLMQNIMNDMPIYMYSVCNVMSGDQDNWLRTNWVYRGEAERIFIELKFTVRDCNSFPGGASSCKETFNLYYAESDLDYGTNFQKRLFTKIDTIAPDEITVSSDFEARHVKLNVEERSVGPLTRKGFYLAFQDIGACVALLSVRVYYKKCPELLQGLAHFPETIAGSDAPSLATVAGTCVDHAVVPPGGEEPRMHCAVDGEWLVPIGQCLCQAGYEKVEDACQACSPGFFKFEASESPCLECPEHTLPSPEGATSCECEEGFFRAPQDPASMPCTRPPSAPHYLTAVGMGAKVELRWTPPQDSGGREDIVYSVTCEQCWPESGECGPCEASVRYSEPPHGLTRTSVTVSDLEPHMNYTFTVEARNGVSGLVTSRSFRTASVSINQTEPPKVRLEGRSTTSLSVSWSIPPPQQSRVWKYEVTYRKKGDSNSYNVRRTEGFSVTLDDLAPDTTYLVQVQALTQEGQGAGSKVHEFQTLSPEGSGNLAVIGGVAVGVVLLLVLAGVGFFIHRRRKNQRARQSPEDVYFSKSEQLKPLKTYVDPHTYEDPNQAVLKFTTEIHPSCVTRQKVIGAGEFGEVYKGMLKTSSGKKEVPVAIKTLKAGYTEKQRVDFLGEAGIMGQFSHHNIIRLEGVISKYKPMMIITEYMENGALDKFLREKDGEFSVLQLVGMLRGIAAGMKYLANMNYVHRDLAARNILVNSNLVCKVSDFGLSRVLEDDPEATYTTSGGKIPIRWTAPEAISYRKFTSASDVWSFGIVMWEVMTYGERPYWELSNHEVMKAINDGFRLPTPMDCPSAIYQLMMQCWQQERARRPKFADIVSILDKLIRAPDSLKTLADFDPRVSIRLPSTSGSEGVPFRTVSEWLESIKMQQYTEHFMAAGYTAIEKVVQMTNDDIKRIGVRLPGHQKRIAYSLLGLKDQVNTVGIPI
The target is the same in experiment [5]. The following applies: at 1 µM.
Experiment [6] concerns the target T1, Ephrin type-A receptor 3 (Homo sapiens) (UniProt P29320).
T1 sequence (whole entry): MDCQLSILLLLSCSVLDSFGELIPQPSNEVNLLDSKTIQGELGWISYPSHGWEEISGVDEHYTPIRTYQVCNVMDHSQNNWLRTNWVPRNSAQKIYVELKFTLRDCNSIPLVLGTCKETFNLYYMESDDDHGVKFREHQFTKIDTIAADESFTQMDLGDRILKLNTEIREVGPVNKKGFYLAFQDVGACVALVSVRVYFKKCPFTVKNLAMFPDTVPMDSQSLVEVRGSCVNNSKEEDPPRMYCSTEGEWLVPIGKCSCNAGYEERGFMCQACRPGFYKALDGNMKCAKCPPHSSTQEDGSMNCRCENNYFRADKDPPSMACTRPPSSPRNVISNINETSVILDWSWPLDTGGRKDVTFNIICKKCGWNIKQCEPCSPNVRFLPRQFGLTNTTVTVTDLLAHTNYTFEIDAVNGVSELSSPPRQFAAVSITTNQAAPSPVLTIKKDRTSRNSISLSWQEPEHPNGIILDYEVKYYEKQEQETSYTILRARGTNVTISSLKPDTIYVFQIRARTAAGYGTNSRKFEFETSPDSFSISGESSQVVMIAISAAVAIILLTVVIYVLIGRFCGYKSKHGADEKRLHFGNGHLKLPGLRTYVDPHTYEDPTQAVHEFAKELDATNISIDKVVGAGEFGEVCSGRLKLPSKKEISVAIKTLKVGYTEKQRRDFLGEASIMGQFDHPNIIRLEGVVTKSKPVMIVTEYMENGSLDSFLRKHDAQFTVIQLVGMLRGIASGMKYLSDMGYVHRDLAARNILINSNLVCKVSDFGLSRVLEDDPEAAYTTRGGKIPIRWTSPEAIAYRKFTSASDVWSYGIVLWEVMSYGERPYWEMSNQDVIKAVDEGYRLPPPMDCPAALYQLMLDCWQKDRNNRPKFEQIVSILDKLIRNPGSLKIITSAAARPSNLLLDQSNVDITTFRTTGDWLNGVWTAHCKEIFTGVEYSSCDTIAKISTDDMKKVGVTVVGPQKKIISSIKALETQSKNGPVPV
The settings on record: at 0.1 µM.

For experiment [7], the target named is T1, Ephrin type-A receptor 3 (Homo sapiens). The following applies: at 1 µM.
Experiment [8] concerns the target Ephrin type-A receptor 4 (Homo sapiens) (UniProt P54764). The following applies: at 0.1 µM.
The target is the same in experiment [9]. The settings on record: at 1 µM.
The target of experiment [10] is T2, Ephrin type-B receptor 2 (Homo sapiens) (UniProt P29323).
T2 sequence (whole entry): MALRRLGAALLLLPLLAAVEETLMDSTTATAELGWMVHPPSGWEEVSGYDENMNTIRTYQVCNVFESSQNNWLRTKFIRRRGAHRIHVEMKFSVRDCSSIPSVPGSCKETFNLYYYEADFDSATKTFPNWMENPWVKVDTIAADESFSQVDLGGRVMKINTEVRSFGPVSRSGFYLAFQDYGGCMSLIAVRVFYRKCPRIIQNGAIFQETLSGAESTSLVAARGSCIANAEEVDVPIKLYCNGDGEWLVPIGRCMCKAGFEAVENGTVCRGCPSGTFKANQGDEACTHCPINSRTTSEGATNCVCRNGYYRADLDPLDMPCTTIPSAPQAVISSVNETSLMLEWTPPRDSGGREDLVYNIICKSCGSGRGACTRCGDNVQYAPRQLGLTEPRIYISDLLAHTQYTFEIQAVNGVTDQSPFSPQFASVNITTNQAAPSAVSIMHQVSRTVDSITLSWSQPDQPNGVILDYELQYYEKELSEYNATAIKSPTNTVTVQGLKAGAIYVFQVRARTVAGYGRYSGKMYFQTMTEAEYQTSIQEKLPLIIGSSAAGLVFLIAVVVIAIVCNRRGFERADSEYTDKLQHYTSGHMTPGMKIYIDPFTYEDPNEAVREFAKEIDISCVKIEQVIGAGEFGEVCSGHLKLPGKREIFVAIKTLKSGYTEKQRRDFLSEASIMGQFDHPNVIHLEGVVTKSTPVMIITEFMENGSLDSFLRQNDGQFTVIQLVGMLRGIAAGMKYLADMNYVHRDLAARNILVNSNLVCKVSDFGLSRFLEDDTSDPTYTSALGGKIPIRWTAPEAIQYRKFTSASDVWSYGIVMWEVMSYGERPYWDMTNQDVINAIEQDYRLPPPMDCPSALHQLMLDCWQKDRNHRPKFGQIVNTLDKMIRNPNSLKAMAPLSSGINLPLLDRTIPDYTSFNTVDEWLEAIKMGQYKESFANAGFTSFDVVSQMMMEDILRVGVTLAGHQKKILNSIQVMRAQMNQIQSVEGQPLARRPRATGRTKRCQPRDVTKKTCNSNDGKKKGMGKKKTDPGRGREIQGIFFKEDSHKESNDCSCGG
The following applies: at 0.1 µM.

Experiment [11] concerns the target T2, Ephrin type-B receptor 2 (Homo sapiens). The following applies: at 1 µM.
Experiment [12] addresses T3, Ephrin type-B receptor 3 (Homo sapiens) (UniProt P54753).
T3 sequence (whole entry): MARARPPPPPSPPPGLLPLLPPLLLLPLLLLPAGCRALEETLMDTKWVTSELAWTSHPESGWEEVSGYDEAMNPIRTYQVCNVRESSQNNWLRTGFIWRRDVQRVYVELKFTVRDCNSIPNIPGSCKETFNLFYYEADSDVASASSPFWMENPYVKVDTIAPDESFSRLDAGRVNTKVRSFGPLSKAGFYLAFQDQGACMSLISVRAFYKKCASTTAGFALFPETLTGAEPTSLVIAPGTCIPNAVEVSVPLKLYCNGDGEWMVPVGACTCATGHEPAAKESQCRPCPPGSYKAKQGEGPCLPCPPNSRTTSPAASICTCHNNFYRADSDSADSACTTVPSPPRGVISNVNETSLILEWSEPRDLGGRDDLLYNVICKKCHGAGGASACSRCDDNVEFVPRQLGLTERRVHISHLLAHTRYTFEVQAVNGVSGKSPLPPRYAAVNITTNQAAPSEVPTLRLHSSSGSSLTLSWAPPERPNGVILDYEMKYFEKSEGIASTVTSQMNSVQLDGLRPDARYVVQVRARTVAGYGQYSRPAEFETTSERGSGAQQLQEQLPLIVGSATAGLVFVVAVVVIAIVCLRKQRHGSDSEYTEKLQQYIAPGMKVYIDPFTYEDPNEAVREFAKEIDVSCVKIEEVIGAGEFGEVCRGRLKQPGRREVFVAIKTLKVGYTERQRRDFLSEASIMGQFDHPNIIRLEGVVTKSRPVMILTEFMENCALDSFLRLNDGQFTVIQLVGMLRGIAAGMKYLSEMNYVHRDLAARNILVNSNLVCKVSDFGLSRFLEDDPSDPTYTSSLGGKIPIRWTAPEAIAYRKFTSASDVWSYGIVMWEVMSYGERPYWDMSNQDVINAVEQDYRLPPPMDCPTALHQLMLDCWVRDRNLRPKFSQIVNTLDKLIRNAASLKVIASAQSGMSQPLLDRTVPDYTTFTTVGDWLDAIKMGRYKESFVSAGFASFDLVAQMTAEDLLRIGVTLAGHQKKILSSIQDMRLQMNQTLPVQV
The following applies: at 0.1 µM.

The target of experiment [13] is T3, Ephrin type-B receptor 3 (Homo sapiens). The settings on record: at 1 µM.
In experiment [14] the target is T4, Ephrin type-B receptor 4 (Homo sapiens) (UniProt P54760).
T4 sequence (whole entry): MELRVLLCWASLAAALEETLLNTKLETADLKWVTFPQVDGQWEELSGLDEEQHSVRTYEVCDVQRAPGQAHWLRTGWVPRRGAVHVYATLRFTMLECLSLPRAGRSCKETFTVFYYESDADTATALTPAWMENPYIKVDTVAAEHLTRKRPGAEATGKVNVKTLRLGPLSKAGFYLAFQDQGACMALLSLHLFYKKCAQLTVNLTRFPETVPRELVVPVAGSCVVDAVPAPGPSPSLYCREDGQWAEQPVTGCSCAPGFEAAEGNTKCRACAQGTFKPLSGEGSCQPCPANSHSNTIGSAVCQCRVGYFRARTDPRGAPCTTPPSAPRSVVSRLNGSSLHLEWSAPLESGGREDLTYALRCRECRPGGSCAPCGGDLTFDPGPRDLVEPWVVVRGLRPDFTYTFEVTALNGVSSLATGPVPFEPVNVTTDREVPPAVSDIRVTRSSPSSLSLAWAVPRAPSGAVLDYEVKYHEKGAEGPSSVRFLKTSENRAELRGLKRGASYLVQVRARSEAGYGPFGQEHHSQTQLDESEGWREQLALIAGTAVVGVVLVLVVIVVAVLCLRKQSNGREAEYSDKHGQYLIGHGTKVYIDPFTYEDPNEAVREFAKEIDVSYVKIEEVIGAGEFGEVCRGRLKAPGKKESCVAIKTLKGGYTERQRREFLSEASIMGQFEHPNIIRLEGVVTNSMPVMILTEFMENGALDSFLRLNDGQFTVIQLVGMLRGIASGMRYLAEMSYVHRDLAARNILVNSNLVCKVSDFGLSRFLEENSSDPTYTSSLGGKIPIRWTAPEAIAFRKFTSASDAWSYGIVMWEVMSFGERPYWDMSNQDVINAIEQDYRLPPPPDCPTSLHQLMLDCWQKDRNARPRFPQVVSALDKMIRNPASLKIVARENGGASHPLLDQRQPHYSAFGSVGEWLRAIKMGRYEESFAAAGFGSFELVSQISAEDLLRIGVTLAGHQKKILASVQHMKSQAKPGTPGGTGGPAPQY
The following applies: at 0.1 µM.

Experiment [15] concerns the target T4, Ephrin type-B receptor 4 (Homo sapiens). The settings on record: at 1 µM.
Experiment [16] has as its target Receptor tyrosine-protein kinase erbB-2 (Homo sapiens) (UniProt P04626). The following applies: at 0.1 µM.
Experiment [17] shares this target. The settings on record: at 1 µM.
Experiment [18] deals with Receptor tyrosine-protein kinase erbB-4 (Homo sapiens) (UniProt Q15303). The following applies: at 0.1 µM.
Receptor tyrosine-protein kinase erbB-4 (Homo sapiens), sequence (Q15303 whole entry): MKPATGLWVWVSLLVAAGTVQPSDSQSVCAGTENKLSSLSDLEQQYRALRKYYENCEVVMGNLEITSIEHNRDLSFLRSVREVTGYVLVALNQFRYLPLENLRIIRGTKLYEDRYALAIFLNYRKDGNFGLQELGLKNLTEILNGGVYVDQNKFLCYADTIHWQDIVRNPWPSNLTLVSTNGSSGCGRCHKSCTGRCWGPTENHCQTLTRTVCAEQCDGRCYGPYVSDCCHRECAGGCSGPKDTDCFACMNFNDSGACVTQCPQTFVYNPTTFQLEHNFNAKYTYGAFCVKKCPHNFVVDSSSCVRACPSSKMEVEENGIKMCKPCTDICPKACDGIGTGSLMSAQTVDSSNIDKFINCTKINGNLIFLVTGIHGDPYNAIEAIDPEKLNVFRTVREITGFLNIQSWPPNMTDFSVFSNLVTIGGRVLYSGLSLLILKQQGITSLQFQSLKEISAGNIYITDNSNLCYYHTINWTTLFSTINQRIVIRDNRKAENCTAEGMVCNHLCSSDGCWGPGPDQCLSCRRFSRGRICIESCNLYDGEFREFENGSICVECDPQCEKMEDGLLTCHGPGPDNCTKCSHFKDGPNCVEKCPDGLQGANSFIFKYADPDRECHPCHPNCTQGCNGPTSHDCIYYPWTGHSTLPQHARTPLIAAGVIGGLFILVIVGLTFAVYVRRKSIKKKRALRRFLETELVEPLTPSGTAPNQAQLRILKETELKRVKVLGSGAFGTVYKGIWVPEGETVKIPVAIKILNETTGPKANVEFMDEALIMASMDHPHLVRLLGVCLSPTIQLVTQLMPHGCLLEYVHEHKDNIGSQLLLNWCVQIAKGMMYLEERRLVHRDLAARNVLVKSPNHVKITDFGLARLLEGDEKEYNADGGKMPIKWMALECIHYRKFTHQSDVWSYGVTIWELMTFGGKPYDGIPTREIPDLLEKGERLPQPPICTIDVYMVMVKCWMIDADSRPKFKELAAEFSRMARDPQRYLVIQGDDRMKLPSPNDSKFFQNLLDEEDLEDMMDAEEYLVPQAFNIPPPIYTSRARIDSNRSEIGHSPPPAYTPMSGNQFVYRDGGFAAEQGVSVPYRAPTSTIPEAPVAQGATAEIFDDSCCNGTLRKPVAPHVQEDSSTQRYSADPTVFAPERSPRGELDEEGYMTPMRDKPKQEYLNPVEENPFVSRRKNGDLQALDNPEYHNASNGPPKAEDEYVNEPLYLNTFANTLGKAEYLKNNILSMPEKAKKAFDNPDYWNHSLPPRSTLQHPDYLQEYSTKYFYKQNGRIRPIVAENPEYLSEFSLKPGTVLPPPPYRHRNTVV
For experiment [19] the target is unchanged. The following applies: at 1 µM.
Experiment [20] concerns the target Tyrosine-protein kinase Fer (Homo sapiens) (UniProt P16591). The settings on record: at 0.1 µM.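 Note: reported figures are averaged percent inhibition of FER.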

What is called inhibition is the drop in the measured response relative to a control, in per cent.

Receptor tyrosine-protein kinase erbB-2 (Homo sapiens), sequence (P04626 whole entry): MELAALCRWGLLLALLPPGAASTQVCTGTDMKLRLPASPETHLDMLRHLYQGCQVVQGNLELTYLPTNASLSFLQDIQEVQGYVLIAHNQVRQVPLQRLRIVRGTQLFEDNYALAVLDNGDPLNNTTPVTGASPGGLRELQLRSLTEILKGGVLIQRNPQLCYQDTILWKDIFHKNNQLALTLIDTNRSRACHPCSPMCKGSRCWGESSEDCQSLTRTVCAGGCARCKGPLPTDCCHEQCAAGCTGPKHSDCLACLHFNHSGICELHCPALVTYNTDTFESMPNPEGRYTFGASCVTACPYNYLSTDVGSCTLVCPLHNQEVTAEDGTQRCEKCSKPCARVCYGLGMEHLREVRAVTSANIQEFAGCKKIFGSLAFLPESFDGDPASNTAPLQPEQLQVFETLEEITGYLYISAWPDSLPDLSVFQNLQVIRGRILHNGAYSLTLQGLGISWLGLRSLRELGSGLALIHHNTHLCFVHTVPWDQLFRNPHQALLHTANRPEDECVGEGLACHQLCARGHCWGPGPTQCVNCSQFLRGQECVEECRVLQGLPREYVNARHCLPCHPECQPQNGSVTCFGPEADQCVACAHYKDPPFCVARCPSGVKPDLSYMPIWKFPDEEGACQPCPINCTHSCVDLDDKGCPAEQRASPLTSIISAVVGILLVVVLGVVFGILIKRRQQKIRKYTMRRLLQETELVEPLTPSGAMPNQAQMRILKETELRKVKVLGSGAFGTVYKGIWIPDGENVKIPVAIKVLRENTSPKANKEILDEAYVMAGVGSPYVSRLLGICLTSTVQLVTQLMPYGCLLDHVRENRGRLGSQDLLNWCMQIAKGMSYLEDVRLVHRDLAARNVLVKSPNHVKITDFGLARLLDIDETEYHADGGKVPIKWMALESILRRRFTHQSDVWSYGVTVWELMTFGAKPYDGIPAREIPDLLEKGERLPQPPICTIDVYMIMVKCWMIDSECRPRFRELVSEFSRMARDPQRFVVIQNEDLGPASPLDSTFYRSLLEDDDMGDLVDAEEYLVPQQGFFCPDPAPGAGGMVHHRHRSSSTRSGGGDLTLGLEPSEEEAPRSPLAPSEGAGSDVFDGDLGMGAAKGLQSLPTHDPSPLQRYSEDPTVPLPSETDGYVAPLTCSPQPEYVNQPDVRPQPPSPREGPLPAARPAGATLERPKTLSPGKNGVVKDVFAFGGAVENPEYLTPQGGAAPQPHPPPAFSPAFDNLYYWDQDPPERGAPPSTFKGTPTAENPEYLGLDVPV
Tyrosine-protein kinase Fer (Homo sapiens), sequence (P16591 whole entry, looked up): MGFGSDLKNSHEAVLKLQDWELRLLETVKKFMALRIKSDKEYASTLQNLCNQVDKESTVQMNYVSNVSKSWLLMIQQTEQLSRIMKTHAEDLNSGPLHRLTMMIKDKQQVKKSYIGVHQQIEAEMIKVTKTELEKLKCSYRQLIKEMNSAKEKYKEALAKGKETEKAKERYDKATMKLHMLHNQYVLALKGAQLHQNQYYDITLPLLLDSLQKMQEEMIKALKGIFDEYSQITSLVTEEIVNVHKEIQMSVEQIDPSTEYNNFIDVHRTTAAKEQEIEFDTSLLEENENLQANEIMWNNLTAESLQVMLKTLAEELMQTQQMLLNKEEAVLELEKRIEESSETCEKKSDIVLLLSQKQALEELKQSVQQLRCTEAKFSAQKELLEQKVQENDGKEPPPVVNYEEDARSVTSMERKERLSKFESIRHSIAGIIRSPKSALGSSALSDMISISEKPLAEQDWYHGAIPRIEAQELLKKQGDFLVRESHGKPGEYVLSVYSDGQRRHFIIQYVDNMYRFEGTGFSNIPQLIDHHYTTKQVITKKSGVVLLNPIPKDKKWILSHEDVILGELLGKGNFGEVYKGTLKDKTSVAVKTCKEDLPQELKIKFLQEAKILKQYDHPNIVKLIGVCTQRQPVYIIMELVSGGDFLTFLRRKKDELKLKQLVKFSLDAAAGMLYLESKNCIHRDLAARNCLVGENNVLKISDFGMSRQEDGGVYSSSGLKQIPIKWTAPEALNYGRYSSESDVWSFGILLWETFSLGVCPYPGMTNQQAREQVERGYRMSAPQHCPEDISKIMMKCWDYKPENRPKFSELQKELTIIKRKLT

With `CC(C)COC(=O)c1ccc2c(c1)/C(=C/Nc1ccc(S(N)(=O)=O)cc1)C(=O)N2`, the inhibition in experiment [1] is -2.28%; in [2], -2.38%; in [3], 3.71%; in [4], -3.29%; in experiment [5], -3.24%; in experiment [6] it was -2.74%. Besides, the inhibition in experiment [7] is 0.31%; in experiment [8], -1.11%; in [9] it was 1.79%; in [10], -3.84%; in [11] it was -4.93%; in experiment [12], 0.34%. The inhibition in experiment [13] is -4.87%; in experiment [14] it was -1.38%; in experiment [15], 1.51%; in experiment [16] it was -2.55%; in experiment [17], -0.17%; in experiment [18] it was -2.58%. Moreover, the inhibition was -2.34% in experiment [19] and 0.76% in [20].
As to `NS(=O)(=O)c1ccc(Nc2ncc(-c3ccccc3)o2)cc1`, the inhibition in [1] worked out at 0.87%; in [2], 2.14%; in [3], 0.87%; in experiment [4], 2.66%; in [5], 3.5%; in experiment [6], 2.94%. Moreover, the inhibition in experiment [7] worked out at 4.57%; in experiment [8], 7.23%; in [9] it was 12%; in experiment [10], 5.54%; in experiment [11], 7.75%; in experiment [12], 4.17%. For the same compound, the inhibition is 3.33% in [13]; 2.27% in experiment [14]; 1.72% in [15]; 2.57% in experiment [16]; 2.77% in experiment [17]; 8.79% in experiment [18]. Also, the inhibition in experiment [19] worked out at 10.5%; in [20], 2.73%.
On to `CCNC(=O)O[C@H]1CN[C@H](C#Cc2cc3ncnc(Nc4ccc(OCc5cccc(F)c5)c(Cl)c4)c3s2)C1`, for which the inhibition came out at 10.6% in [1]; 2.62% in [2]; 4.48% in [3]; 3.3% in experiment [4]; 2.25% in experiment [5]; 6.99% in experiment [6]. The inhibition in [7] amounted to 4.34%; in experiment [8] it was 8.98%; in [9], 6.16%; in experiment [10], 8.39%; in [11], 4.8%; in experiment [12] it was 3.91%. Moreover, the inhibition in experiment [13] came out at 5.16%; in experiment [14] it was 3.25%; in [15], 4.36%; in [16], 8.63%; in experiment [17], 60.4%; in [18] it was 94.2%. Moreover, the inhibition was 101% in [19] and 4.88% in experiment [20].
